Values without a mark were called inactive. Results filed as inconclusive are left out. A call without a number means that no potency is given here. More than one record can exist for a structure, and the calls need not agree. The source made the active and inactive calls. Unless noted, calls follow the shape of the dose curve; as a rule, active = well fitted curve in the direction sought with a large enough effect in the repeat runs; inconclusive = weak or mixed curves; inactive = no such curve, though single readings can be large; an effect the other way counts as inactive or inconclusive.
What was measured:
[1] = qHTS assay for small molecule agonists of the p53 signaling pathway (AID 651631; calls by dose curve; also: nearly all actives have a fitted effect of over 15% in size)
In short: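 p53RE-bla HCT-116 cells; compounds 16 h, 37 °C; LiveBLAzer B/G FRET substrate 2 h RT; fluorescence intensity read-out, qHTS format.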

[2] = qHTS assay for small molecules that induce genotoxicity in human embryonic kidney cells expressing luciferase-tagged ATAD5 (AID 651632); also: nearly all actives have a fitted effect of over 15% in size
In short: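 Genotoxicity read-out via ATAD5-luciferase: HEK293T cells, 16 hr compound incubation at 37C, Amplite detection.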

[3] = qHTS assay for small molecule agonists of the p53 signaling pathway - cell viability (AID 651633; calls by dose curve;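 also: p53RE-bla HCT reporter cells with a stable beta-lactamase p53 reporter; series mostly up to about 83 µM; nearly all actives have a fitted effect of over 30% in size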)
In short: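 p53RE-bla cells, seeded at 4,000 per well and rested 5 h at 37 C/5% CO2, received compounds in DMSO for 16 h at 37 C. CellTiter-Glo was then added, and luminescence was read after 30 min at room temperature to gauge cytotoxicity.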

[4] = qHTS assay to test for compound auto fluorescence at 590 nm (red) in HepG2 cells (AID 720674)
In short: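 Intrinsic compound fluorescence in the red window (Ex/Em 540/590 nm) is measured in attached HepG2 cells exposed for 1 hr, DMSO vehicle as baseline, benchmarked to Rose Bengal sodium.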

[5] = qHTS assay to test for compound auto fluorescence at 535 nm (green) in HepG2 cells (AID 720675)
[6] = qHTS assay to test for compound auto fluorescence at 460 nm (blue) in HEK293 cells (AID 720678)
In short: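 After cell attachment (4-5 hr, 37C), compounds were pinned onto HEK293 monolayers in 10% dialyzed FBS medium. The blue channel (405/460 nm) was read following overnight culture. Equivalency was calculated against triamterene.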

[7] = qHTS assay to test for compound auto fluorescence at 590 nm (red) in HEK293 cells (AID 720679)
In short: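 Plates of HEK293 cells (10% dialyzed FBS) are treated with 23 nL compound or DMSO vehicle after a 4-5 hr attachment period, incubated overnight at 37C, and read for red fluorescence at 540/590nm.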

[8] = qHTS assay for small molecules that induce genotoxicity in human embryonic kidney cells expressing luciferase-tagged ATAD5 - cell viability (AID 651634; calls by dose curve; also: nearly all actives have a fitted effect of over 25% in size; also: potency is read from the fitted curve at half-maximal effect)
In short: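 Live-cell protease activity (CellTiter-Fluor, fluorescence) indicates viability. HEK293T cells with luciferase-tagged ATAD5; 15.5 hr compound treatment at 37C.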

[9] = qHTS assay for small molecule disruptors of the mitochondrial membrane potential - cell viability (AID 720634; calls by dose curve;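 also: human HepG2 liver cancer cells; series mostly up to about 83 µM; nearly all actives have a fitted effect of over 20% in size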)
In short: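 Human hepatoma HepG2 cells were treated for 1 hr with test chemicals, then given m-MPI dye and CellTiter-Glo. Cell viability reflects luminescence proportional to cellular ATP.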

[10] = qHTS assay for small molecule disruptors of the mitochondrial membrane potential (AID 720635); also: potency is read from the fitted curve at half-maximal effect
In short: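 HepG2 cells (2,000/well) attached overnight at 37C, then took compound for 1 hr at 37C, 5% CO2. Mito-MPS dye was added for 30 min; fluorescence was read at 490/535 nm (monomers) and 540/590 nm (aggregates).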

Row | Compound | outcome [1] | outcome [2] | outcome [3] | outcome [4] | outcome [5] | outcome [6] | outcome [7] | Potency [8] | outcome [9] | Potency [10] | activity, negative = cytotoxicity [8]
1 | C=CCCCC | inactive | inactive | inactive | inactive | inactive | inactive | inactive | – | – | – | –
2 | CC(C)Nc1ccccc1 | inactive | inactive | – | inactive | inactive | inactive | inactive | inactive | inactive | inactive | –
3 | CC(=O)CCC1=C(C)CCCC1(C)C | – | inactive | inactive | inactive | inactive | inactive | inactive | inactive | inactive | inactive | –
4 | C=CC/C=C/C | inactive | inactive | – | inactive | inactive | inactive | inactive | – | inactive | – | –
5 | CC(=O)c1cc(C)oc1C | inactive | inactive | – | inactive | inactive | inactive | inactive | inactive | inactive | – | –
6 | CCOC(=O)CC1(C)OCC(C)O1 (centres undefined) | inactive | inactive | – | inactive | inactive | inactive | inactive | inactive | inactive | inactive | –
7 | COc1cc2c(cc1OC)C(=O)C(CC1CCN(Cc3ccccc3)CC1)C2 (centres undefined) | – | inactive | inactive | inactive | inactive | inactive | inactive | inactive | inactive | inactive | –
8 | O=S(=O)(O)c1ccc2c(N=Nc3ccc(S(=O)(=O)O)c4ccccc34)c(O)c(S(=O)(=O)O)cc2c1 | inactive | – | inactive | inactive | inactive | inactive | inactive | 13.3 µM (active) | inactive | – | -17.7% [at 8.08 µM]
9 | CC(O)COC(C)(C)C (centres undefined) | inactive | – | inactive | inactive | inactive | inactive | inactive | inactive | inactive | – | –
10 | C=CCCCCCCCC | inactive | inactive | – | inactive | inactive | inactive | inactive | inactive | inactive | – | –
11 | Cc1ccnc(N)c1 | inactive | inactive | – | inactive | inactive | inactive | inactive | inactive | inactive | inactive | –
12 | CC(=O)CC(=O)OC(C)(C)C | inactive | inactive | – | inactive | inactive | inactive | inactive | – | inactive | inactive | –
13 | C/C(CC(C)C)=N\O | inactive | inactive | – | inactive | inactive | inactive | inactive | inactive | inactive | inactive | –
14 | CCCCOC(=O)[C@H](C)O | inactive | inactive | – | inactive | inactive | inactive | inactive | inactive | inactive | – | –
15 | CC(=O)O[Si](C)(OC(C)=O)OC(C)=O | inactive | inactive | – | inactive | inactive | inactive | inactive | inactive | inactive | 17.7 µM (active) | –
16 | CCCCCCC1(C)CCC(=O)O1 (centres undefined) | inactive | inactive | – | inactive | inactive | inactive | inactive | – | inactive | – | –
17 | OCC(O)CN1CCN(c2ccccc2)CC1 (centres undefined) | – | inactive | inactive | inactive | inactive | inactive | inactive | inactive | inactive | inactive | –
18 | CN(C)CC/C=C1/c2ccccc2COc2ccc(CC(=O)O)cc21 | inactive | inactive | inactive | inactive | inactive | inactive | inactive | – | – | – | –
